Shown are actives, neighbours in structure and some others; about 17% of the full set was active somewhere.
DT40 TDP1 CPT: qHTS for Inhibitors of human tyrosyl-DNA phosphodiesterase 1 (TDP1): qHTS in cells in presence of CPT. chicken DT40 Tdp1-/-;hTDP1 cells + 20 nM CPT, ATP luminescence, 48 h. Potency, µM (titrated, usually from 46.2 µM), without a hit: top-dose activity change, negative = growth inhibition, usual class: inhibitors. hit rate 12% among 420,000; further: on the % scale 0 is the no-effect control and ±100 the full control effect; nearly all actives have a fitted effect of over 55% in size
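Chicken DT40 Tdp1-/- cells complemented with human TDP1, 400 cells/well, exposed to compounds plus 20 nM camptothecin for at least 48 h at 37 C; viability read as ATP content by CellTiter-Glo luminescence.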
ATXN2 expr inh: Primary qHTS for Inhibitors of ATXN expression; HEK-293 ATXN2-luciferase reporter, luminescence, 24 h; hit rate 0.72% among 360,000; Potency, µM (series often up to 57 µM), for the others: at the highest dose activity change, negative = inhibition, actives largely listed as inhibitors; further: on the % scale 0 is the no-effect control and ±100 the full control effect; nearly all actives have a fitted effect of over 55% in size
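ATXN2-luciferase reporter cells (luciferase flanked by upstream and downstream ATXN2 gene portions) were treated 24 h at 37 °C with compounds at up to 57 uM. SteadyGlo luminescence gave expression; GF-AFC fluorescence gave viability.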
TGFb inhibitor: qHTS for Inhibitors of TGF-b | HepG2 CAGA-GFP TGF-b/SMAD3 reporter, GFP fluorescence, 18 h; TGF-beta stimulated, 500 pg/mL final | Potency, µM (series often up to 46.1 µM), inactives show top-dose activity, negative = inhibition, most hits filed as inhibitors | hit rate 1.2% among 410,000 | AID 588855, 2011; further: on the % scale 0 is the no-effect control and ±100 the full control effect; nearly all actives have a fitted effect of over 65% in size
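GFP signal (ex488/em500-530) from TGF-beta-stimulated HEPG2 CAGA-GFP cells, 500 pg/mL final, 18 h at 37 degrees C in DMEM plus 1% FBS, normalized to unstimulated and DMSO-stimulated controls.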
HepG2 viability: qHTS for Inhibitors of TGF-b: Cytotox Counterscreen | HepG2 CAGA-GFP viability, ATP luminescence, 18 h | Potency, µM (highest dose often 46.1 µM), without a hit: at the highest dose activity change, negative = cytotoxicity, most hits filed as cytotoxic | hit rate 0.76% among 410,000
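HepG2 CAGA-GFP cells (1000/well, DMEM with 1% FBS) received compound, then TGF-beta at 500 pg/mL final, and were incubated 18 hours at 37 degrees C. Viability was read by CellTiter-Glo luminescence. Media-only wells were set as complete cell-killing and DMSO as no toxicity.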
TDP1 cell noCPT: qHTS for Inhibitors of human tyrosyl-DNA phosphodiesterase 1 (TDP1): qHTS in cells in absence of CPT; hit rate 15% among 420,000; DT40 Tdp1-/- hTDP1 cells, no CPT, ATP luminescence, 48 h; Potency, µM (series often up to 46.2 µM), for the others: at the highest dose activity change, negative = growth inhibition, usual class: inhibitors; further: on the % scale 0 is the no-effect control and ±100 the full control effect; nearly all actives have a fitted effect of over 55% in size
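Growth of hTDP1-complemented DT40 Tdp1-knockout cells is measured by ATP luminescence after at least 48 hr compound exposure at 37 °C, with DMSO substituting for the 20 nM CPT used in the parallel screen.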
S2 tox: Viability Counterscreen for Primary qHTS for Inhibitors of ATXN expression. S2 cells (HEK-293 line with an ATXN2-luciferase reporter) viability, CellTiter-Fluor protease fluorescence, 24 h. Potency, µM (titrated, usually from 56.7 µM), most hits filed as cytotoxic. hit rate 0.49% among 400,000. AID 651635, 2014; further: nearly all actives have a fitted effect of over 40% in size
An asterisk follows results filed as active; i = inactive; ? = inconclusive; . = no result shown; [ ] = dose if it differs, or a comment. The call rests on the fitted dose curve; in most records, active means well fitted curve in the direction sought with a large enough effect; inconclusive means small, poorly fitted or top-dose-only effect, or another doubt; inactive means no such curve, though single readings can be large; an effect the other way counts as inactive or inconclusive. Potency means the concentration at half of the fitted maximal effect.

SMILES	DT40 TDP1 CPT	ATXN2 expr inh	TGFb inhibitor	HepG2 viability	TDP1 cell noCPT	S2 tox
COc1ccc(C2=NOC(Cn3nc(-c4ccccc4C)cc3C(=O)O)C2)cc1 (stereo unspecified)	9%	15%	-16%	-88%	-17%	i
Cc1cccc(NC(=O)C(C)OC(=O)c2ccccc2NS(=O)(=O)c2cc(C)c(C)c([N+](=O)[O-])c2)c1 (stereo unspecified)	16µM*	-22%	?	-20%	?	?
CC(C)C(=O)NC(c1ccc(N(C)C)cc1)c1ccc2cccnc2c1O (stereo unspecified)	4µM*	.	?	6%	5.6µM*	.
CN1c2ccccc2C(O)=C(C(=O)Nc2ccccc2)S1(=O)=O	?	1%	-2%	-7%	?	i
COc1ccc2[nH]c(C)c(C(=O)CN3CCN(C/C=C/c4ccccc4)CC3)c2c1	18µM*	-14%	-3%	-39%	?	i
Cc1cc2nc(C(C)(C)C)c(Cc3ccccc3)n2c(C)c1Br	?	24%	?	-49%	?	i
N#Cc1ccc(CSC2=NCCN2)cc1	21µM*	27%	0%	-43%	23µM*	i
CCOC(=O)Cc1ccc(NC(=O)n2ncc3cc(Cl)ccc32)cc1	-1%	20µM*	21%	-17%	6%	i
COc1cc(C(=O)N2CCCCCCC2)ccc1OC1CCN(C(C)=O)CC1	-25%	22%	15%	3%	?	?
COc1ccc(-c2nc3cnc(Oc4cccc(Cl)c4)nc3n(C[C@H]3CCCO3)c2=O)cc1	-12%	.	.	.	-9%	.
CCn1cc(C(=O)NCc2ccc3c(c2)OCO3)c(=O)c2cc(S(=O)(=O)N3CCOCC3)ccc21	-41%	.	17%	-19%	-17%	.
CCCCN(CCCNC(=O)CN1N=C(c2ccc(C)cc2)CCC1=O)c1ccccc1	?	.	13µM*	-82%	15µM*	.
COC(=O)c1ccc(S(=O)(=O)N(C2CCCCC2)C2CCCCC2)n1C	?	-32%	-21%	-9%	23µM*	?
CCOC(=O)c1nn(-c2ccc(F)cc2)c(-c2ccccc2)c1C(=O)c1ccccc1	?	?	-23%	-28%	16µM*	i
O=C(NCCc1ccc(Cl)cc1)C1CCN(Cc2cc3ccccc3n2Cc2ccccc2)CC1	23µM*	-25%	-26%	-29%	18µM*	i
Cc1ccc(C)c(CNS(=O)(=O)c2ccc3c(c2)C(C)(C)C(=O)N3C)c1	?	5%	27%	-13%	?	i
COc1ccc(-c2noc(CCC(=O)NCc3cc(Br)ccc3OC)n2)cc1	?	-5%	-9%	-8%	18µM*	i
c1csc(-c2csc3ncnc(NCCCN4CCOCC4)c23)c1	16µM*	-7%	-4%	5%	13µM*	i
CCC1CN(C(=O)N2CCC(C(=O)NCCN(CC)CC)CC2)c2ccccc2O1 (stereo unspecified)	7%	.	0%	-7%	4%	.
COCCNC(=O)C1(C)CCN(Cc2ccc3ccccc3c2Br)C1 (stereo unspecified)	29µM*	-17%	-7%	-27%	10µM*	i
CCC1=NN(C(=O)c2ccc(Br)cc2)C(O)(c2ccccc2)C1 (stereo unspecified)	5.8µM*	?	?	-26%	6.5µM*	i
CCC(C)n1c(NC(=O)c2ccccc2)c(C#N)c2nc3ccccc3nc21 (stereo unspecified)	18µM*	-33%	?	8%	13µM*	?
COc1ccc(C2=NN(CC(=O)NCCc3ccccc3)C(=O)CC2)cc1	-1%	.	-11%	5%	-15%	.
CCO[C@H]1OC(C(=O)NCc2nc3ccccc3[nH]2)=C[C@@H](c2ccccc2)[C@@H]1CCCO	?	5%	1%	-3%	?	i
CC(NC(=O)C1CCN(S(=O)(=O)c2cccs2)CC1)c1cccc(Cl)c1 (stereo unspecified)	-22%	6%	-3%	-1%	3%	i
SMILES	DT40 TDP1 CPT	ATXN2 expr inh	TGFb inhibitor	HepG2 viability	TDP1 cell noCPT	S2 tox
CO/N=C/c1ccc(N2CCN(C(=O)c3cccc(C(F)(F)F)c3)CC2)c([N+](=O)[O-])c1	15µM*	-23%	?	2%	21µM*	i
CCOc1ccccc1NC(=O)c1cc(-c2ccccn2)nc2ccccc12	21µM*	-30%	8%	-1%	10µM*	i
Cc1ccc(NC(=O)N2CCCC(c3nc(-c4ccc(F)cc4)no3)C2)cc1 (stereo unspecified)	23µM*	2%	?	-14%	?	i
CCCCc1ccc(NC(=S)N2CCN(C)CC2)cc1	-8%	.	-20%	-9%	?	i
CCC1=C(OC(=O)N(CC)CC)N2C(=O)OC(=NCC(=O)OC)[C@]2(Cc2ccccc2)[C@H]2C1=CC[C@H]1C(=O)N(C)C(=O)[C@H]12	-24%	-4%	0%	-3%	-19%	i
Cc1ccc(S(=O)(=O)N2CCN(C(=O)COC(=O)c3ccc(Cl)c(S(N)(=O)=O)c3)CC2)c(C)c1	10%	-9%	-3%	2%	-11%	?
COc1ccc(C)cc1NC(=O)CC(=O)Nc1ccc2nc3n(c(=O)c2c1)CCCCC3	?	-18%	?	-1%	?	i
Cn1c(/C=C/c2ccccc2)nc2ccccc2c1=O	-76%	53%	-1%	-19%	?	i
COc1ccc(CCNCC(O)Cn2c3ccccc3c3ccccc32)cc1OC (stereo unspecified)	13µM*	?	?	11µM*	12µM*	?
CCCNC(=O)C1CCC(CNS(=O)(=O)c2ccc3c(c2)CC(C)N3C(C)=O)CC1 (stereo unspecified)	?	7%	4%	-12%	?	i
Cc1ccc(CNC(=O)CCCCCn2c(=O)c3sccc3n(CC(=O)Nc3ccc(C)c(F)c3)c2=O)cc1	-5%	1%	?	2%	?	i
CC(=O)N1c2ccc(S(=O)(=O)NCC3CCC(C(=O)Nc4ncccc4C)CC3)cc2CC1C (stereo unspecified)	?	4%	20%	-2%	-3%	i
Cc1oc(-c2ccc(C(=O)Nc3ccc(F)cc3F)cc2)nc1COc1ccccc1	-28%	.	?	-1%	-28%	.
